From PubChem BioAssay
In the library only some 32% were active in any assay of this set; here they are far more common.
CYP2C9 inhib = human CYP2C9 inhibition | P11712 | inhibition, % at 5 µM | hit rate 20% among 96,000 | AID 777 | CYP2C9 Supersomes, luciferin-H conversion, luminescence;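 active = blocking of liver enzyme CYP2C9 beyond about 50% at 5 µM, limit read from the data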
Target sequence (P11712 whole entry, looked up): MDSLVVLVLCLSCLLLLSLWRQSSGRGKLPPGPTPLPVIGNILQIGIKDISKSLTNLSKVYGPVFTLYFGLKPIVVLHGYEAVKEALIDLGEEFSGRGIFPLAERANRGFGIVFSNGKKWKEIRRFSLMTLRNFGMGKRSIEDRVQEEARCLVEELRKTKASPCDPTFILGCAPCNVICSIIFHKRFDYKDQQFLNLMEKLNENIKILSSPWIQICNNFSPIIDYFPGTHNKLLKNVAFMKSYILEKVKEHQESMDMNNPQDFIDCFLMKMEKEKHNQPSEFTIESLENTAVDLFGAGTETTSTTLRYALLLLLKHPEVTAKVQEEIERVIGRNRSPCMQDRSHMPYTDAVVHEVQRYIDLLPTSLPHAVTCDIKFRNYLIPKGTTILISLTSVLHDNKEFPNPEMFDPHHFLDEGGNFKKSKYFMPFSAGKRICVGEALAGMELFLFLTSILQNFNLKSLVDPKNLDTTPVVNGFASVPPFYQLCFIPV
PostGolgi yeast = growth inhibition of a yeast mutant, post-Golgi transport screen; post-Golgi transport phenotypic cell assay; inhibition, % at 10 µM; hit rate 0.9% among 98,000; AID 739;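 also: yeast cells grown in 1536-well plates; yeast grown about 18 h at 30C before absorbance read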
CYP2C19 inhib = inhibitors of human CYP2C19; CYP2C19 Supersomes, luciferin-H EGE luminescence, 30 min; inhibition, % at 5 µM; hit rate 21% among 96,000; AID 778;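 active = CYP2C19 inhibition above a set limit at 5 µM in the primary screen, cut at about 50% in these data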;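 also: plate controls were negative control wells for no effect and 2.5 mM tranylcypromine positive control for full effect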
CYP2C9 activ = activators of human CYP2C9. P11712. recombinant CYP2C9, luciferin-H conversion, luminescence; hits give high values; factor 1 = untreated enzyme, 0 = blocked. activation factor at 5 µM. hit rate 1.4% among 96,000;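 active = activation factor of 2 or more for CYP2C9 at a 5 µM dose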;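 also: 0 = sulfaphenazole-blocked wells and 1 = vehicle-only wells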
CYP2C19 activ = cytochrome P450 2C19 (human) activation | P33261 | recombinant CYP2C19, luciferin-H EGE luminescence; hits give high values; 0 = fully inhibited enzyme, 1 = untreated enzyme | activation factor at 5 µM | 96,000 tested, under 10 active;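 active = activation factor of at least 2 at 5 µM in the primary screen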;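 also: 0 = wells with 2.5 mM tranylcypromine and 1 = vehicle-only wells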
PostGolgi ctrl = yeast control strain growth, post-Golgi counter-screen. hit rate 5% among 98,000. inhibition, % at 10 µM. efflux-deficient yeast background strain, growth absorbance A615, 16 h
Starred values were filed as active, the others as inactive; . = not tested or not shown. Rule as the data show it, unless noted: active = inhibition above about 30%; inactive = the rest.

SMILES	CYP2C9 inhib	PostGolgi yeast	CYP2C19 inhib	CYP2C9 activ	CYP2C19 activ	PostGolgi ctrl
CCOC(=O)CN1C=C(c2ccc3ccccc3n2)C(C[N+](=O)[O-])c2ccccc21 (stereo unspecified)	92*	6	72*	0.1	0.3	6
COC(=O)C1=C(C)N(c2ccc(C)c(C)c2)/C(=C/c2cccs2)C1=O	4	4	5	1	1	19
OC(CNCc1ccco1)Cn1c2ccc(Br)cc2c2cc(Br)ccc21 (stereo unspecified)	5	106*	-1	0.9	1	99*
CSc1nsc(/C=C/Nc2cccc(Cl)c2)c1C#N	65*	-1	20	0.3	0.8	12
COc1ccc(Cn2c(CCC(=O)Nc3ccc(C)c(C)c3)nc3cccnc32)cc1	98*	-9	64*	0	0.4	18
C=C(C)c1cccc(C(C)(C)NC(=O)Nn2cnnc2)c1	50*	-8	73*	0.5	0.3	9
CCC(=O)Nc1ccc(-c2nnc(SCC(=O)Nc3nccs3)n2C)cc1	15	2	7	0.9	0.9	2
CCC(C(=O)O/N=C(\N)c1ccccc1)c1ccccc1 (stereo unspecified)	28	3	22	0.7	0.8	7
COc1cc(OC)cc(C(=O)NCC(=O)N2CCC(C)CC2)c1	.	5	.	.	.	0
CCN(CC)S(=O)(=O)c1ccc2oc(C(=O)NCc3ccc(F)cc3)c(C)c2c1	59*	0	58*	0.4	0.4	23
CC1(c2ccc(Cl)cc2)NC(=O)N(CC(=O)NC(=O)NCc2ccco2)C1=O (stereo unspecified)	67*	18	66*	0.3	0.3	3
COC(=O)c1cc2sccc2n1Cc1nc(-c2cccc(Cl)c2)oc1C	46	-5	16	0.5	0.8	-4
Cc1ccc(-n2nc(C)c(C3C(C#N)=C(N)OC4=C3C(=O)CCC4)c2Cl)cc1 (stereo unspecified)	53*	.	91*	0.5	0.1	.
OC(COc1ccc2cc(Br)ccc2c1)CN1CCN(c2ccccn2)CC1 (stereo unspecified)	28	0	10	0.7	0.9	37*
O=C(CSc1nnc(Cn2nnc3ccccc32)o1)N(Cc1ccc(Cl)cc1)c1ccccc1	42	3	12	0.6	0.9	27
O=C(CCNS(=O)(=O)c1ccc2c(c1)CCC(=O)N2)Nc1ccc2c(c1)OCCO2	11	0	-13	0.9	1.1	-7
CC12CC(NC(=O)N1c1ccc(C(=O)N3CCN(c4ccccn4)CC3)cc1)c1ccccc1O2 (stereo unspecified)	6	6	8	0.9	0.9	7
CN(C)P(=NC(=O)COc1ccc(Cl)cc1Cl)(N(C)C)N(C)C	3	-1	92*	1	0.1	13
O=C(NC1CCCCC1)C(c1ccc2ncccc2c1)N(Cc1ccc(F)cc1)C(=O)c1ccc2c(c1)OCCO2 (stereo unspecified)	22	-2	42	0.8	0.6	-2
Cc1cc(=O)oc2cc(OCC(=O)NCc3ccncc3)ccc12	91*	0	65*	0.1	0.3	1
O=C(CCCc1c[nH]c2ccccc12)N1CCN(c2ccc(N3CCOCC3)nn2)CC1	32	-5	58*	0.7	0.4	2
COc1ccc(NC(=O)c2cc(C3CC3)on2)c(OC)c1	-189	5	-3	2.9*	1	3
CN(c1ccc(C(=O)NC2CC2)cc1)S(=O)(=O)c1ccccc1	70*	2	50	0.3	0.5	4
CCC(Sc1n[nH]c(=O)[nH]c1=O)C(=O)OCc1ccccc1 (stereo unspecified)	18	-1	41	0.8	0.6	-9
CC(C)CCNC(=O)C(c1ccco1)N(Cc1ccc(F)cc1)C(=O)c1snc(C(N)=O)c1N (stereo unspecified)	44	-11	67*	0.6	0.3	-7
SMILES	CYP2C9 inhib	PostGolgi yeast	CYP2C19 inhib	CYP2C9 activ	CYP2C19 activ	PostGolgi ctrl
O=S(=O)(c1ccc(N2CCCC2c2nc3ccccc3s2)nc1)N1CCOCC1 (stereo unspecified)	86*	-7	89*	0.1	0.1	10
CC(C(=O)NC1CCCC1)N(Cc1ccco1)C(=O)c1snc(C(=O)NC2CCCC2)c1N (stereo unspecified)	44	-3	23	0.6	0.8	7
CCC(C)n1cnc2c(c1=O)c1nc3ccccc3nc1n2Cc1ccc2c(c1)OCO2 (stereo unspecified)	99*	15	81*	0	0.2	23
Cc1ccc(-c2c(C#N)c(N)n3c(nc4ccccc43)c2C#N)cc1	64*	4	12	0.4	0.9	16
O=C(NCc1ccc(C(F)(F)F)cc1)C1CC(c2ccccc2[N+](=O)[O-])=NO1 (stereo unspecified)	-77	-7	38	1.8	0.6	5
Cc1cc(C)n(CC(O)COc2ccccc2C(=O)Nc2ccccc2)n1 (stereo unspecified)	88*	-3	91*	0.1	0.1	29
CCCc1cc(=O)oc2cc(Oc3ncccn3)ccc12	37	-2	88*	0.6	0.1	5
CCN(CC)Cc1c(O)ccc2c(-c3ccccc3)cc(=O)oc12	-10	4	10	1.1	0.9	6
COc1ccc(N(C)S(=O)(=O)c2cccc(C(=O)NCC3CCCO3)c2)cc1 (stereo unspecified)	63*	1	41	0.4	0.6	-2
CC(C)(C)OC(=O)N[C@@H](Cc1ccccc1)c1nnc(SCC(=O)O)o1	56*	-2	3	0.4	1	16
O=C1C(=C2SCCCS2)CC/C1=C\c1ccc(F)cc1	19	3	51*	0.8	0.5	5
O=C(NC1CCCCC1)C(c1ccc2ncccc2c1)N(Cc1cccs1)C(=O)c1cccs1 (stereo unspecified)	59*	25	60*	0.4	0.4	1
CCOc1ccc(OCC)c(-c2c(=O)n(OCc3ccc(C(C)(C)C)cc3)c3ccccc3[n+]2[O-])c1	52*	5	88*	0.5	0.1	14
CN1CCN(S(=O)(=O)c2ccc(NC(=O)C(C)(C)C)cc2)CC1	1	-8	-9	1	1.1	16
CCOC(=O)N1CCN(C(=O)CSc2nc3c([nH]c4ccccc43)c(=O)n2C)CC1	.	0	.	.	.	3
OC(CN1C2=NCCCN2c2ccccc21)c1ccc(Cl)cc1 (stereo unspecified)	-3	4	-2	1	1	10
Cc1oc2cc(O)ccc2c(=O)c1Oc1ccccc1Br	-60	-7	27	1.6	0.7	17
CC1(C)C(=O)Nc2ccccc2N1C(=O)COC(=O)C1CCCCC1	61*	-6	62*	0.4	0.4	2
COc1ccc(C2c3c(ncn(CCN4CCOCC4)c3=N)Oc3ccc4ccccc4c32)cc1OC (stereo unspecified)	25	0	14	0.7	0.9	-3
CCC(C)(C)NC(=O)CN(C(=O)CCC(=O)Nc1ccccn1)c1ccc(F)c(Cl)c1	75*	41*	85*	0.3	0.2	1
Cc1nc2ccccc2nc1CSc1nncs1	.	-1	.	.	.	7
C(=N\n1cnnc1SCc1ccccc1)/c1ccco1	19	13	12	0.8	0.9	2
CCOC(=O)c1ccc(NC(=O)NC2CCN(CC(=O)NCc3ccc4c(c3)OCO4)CC2)cc1	10	18	4	0.9	1	-3
